Our source for the Percent Effect values is ChEMBL document CHEMBL3988442, “University of Dundee, Small-Polar-MMV Screening Library” (2021).

Holding throughout (set-up): scale not given: direction of the effect not stated beside the values
The target in test [1] is Protein translocase subunit SecA (Escherichia coli (strain K12)) (UniProt P10408). The test can be described thus: Assay to Identify E. coli SecA ATPase Inhibitors. The format is functional. The following applies: 30 µM.
The target in test [2] is T1, Ubiquitin-activating enzyme e1, putative (Leishmania donovani (strain BPK282A1)) (UniProt E9BSI1).
T1 sequence (whole entry): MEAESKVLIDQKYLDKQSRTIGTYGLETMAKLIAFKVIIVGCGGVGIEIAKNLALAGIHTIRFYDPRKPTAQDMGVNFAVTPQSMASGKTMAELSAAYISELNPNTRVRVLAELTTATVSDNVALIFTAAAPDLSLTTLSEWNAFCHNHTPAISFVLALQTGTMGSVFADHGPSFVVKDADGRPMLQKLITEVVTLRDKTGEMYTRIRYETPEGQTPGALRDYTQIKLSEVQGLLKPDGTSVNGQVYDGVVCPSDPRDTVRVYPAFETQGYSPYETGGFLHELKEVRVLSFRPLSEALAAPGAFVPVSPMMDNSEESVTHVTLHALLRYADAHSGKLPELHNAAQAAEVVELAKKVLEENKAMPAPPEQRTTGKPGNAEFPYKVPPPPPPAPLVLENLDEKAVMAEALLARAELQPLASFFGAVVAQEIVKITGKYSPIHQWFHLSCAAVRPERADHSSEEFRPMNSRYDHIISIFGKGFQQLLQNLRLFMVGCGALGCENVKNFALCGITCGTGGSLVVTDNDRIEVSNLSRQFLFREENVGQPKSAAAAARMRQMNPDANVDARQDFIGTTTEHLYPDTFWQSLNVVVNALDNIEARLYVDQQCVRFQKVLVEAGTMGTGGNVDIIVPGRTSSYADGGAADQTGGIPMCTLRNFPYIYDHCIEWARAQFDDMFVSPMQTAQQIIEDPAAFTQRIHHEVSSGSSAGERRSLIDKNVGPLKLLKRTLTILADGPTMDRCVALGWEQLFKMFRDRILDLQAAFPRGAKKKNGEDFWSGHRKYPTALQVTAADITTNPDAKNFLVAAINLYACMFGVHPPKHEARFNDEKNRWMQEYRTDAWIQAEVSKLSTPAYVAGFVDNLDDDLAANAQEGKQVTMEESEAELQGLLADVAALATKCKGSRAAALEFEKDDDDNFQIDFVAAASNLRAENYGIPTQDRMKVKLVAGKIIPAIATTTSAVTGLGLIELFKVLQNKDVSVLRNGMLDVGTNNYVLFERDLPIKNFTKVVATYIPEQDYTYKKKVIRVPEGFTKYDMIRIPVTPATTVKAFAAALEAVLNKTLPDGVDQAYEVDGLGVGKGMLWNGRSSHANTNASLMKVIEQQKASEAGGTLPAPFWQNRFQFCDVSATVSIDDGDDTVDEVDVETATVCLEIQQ
The test can be described thus: Leishmania donovani Ubiquitin Activating Enzyme (LdE1). The format is functional. The settings on record: 30 µM.

Test [3] deals with Sialic acid-binding Ig-like lectin 9 (Homo sapiens) (UniProt Q9Y336). The test can be described thus: Hs-Siglec9 ALPHAscreen SOP 20170721. The following applies: 10 µM. A general note: In Alpha technology, singlet oxygen from a donor bead excites a nearby acceptor bead.
Sequence of Sialic acid-binding Ig-like lectin 9 (Homo sapiens) (Q9Y336 whole entry): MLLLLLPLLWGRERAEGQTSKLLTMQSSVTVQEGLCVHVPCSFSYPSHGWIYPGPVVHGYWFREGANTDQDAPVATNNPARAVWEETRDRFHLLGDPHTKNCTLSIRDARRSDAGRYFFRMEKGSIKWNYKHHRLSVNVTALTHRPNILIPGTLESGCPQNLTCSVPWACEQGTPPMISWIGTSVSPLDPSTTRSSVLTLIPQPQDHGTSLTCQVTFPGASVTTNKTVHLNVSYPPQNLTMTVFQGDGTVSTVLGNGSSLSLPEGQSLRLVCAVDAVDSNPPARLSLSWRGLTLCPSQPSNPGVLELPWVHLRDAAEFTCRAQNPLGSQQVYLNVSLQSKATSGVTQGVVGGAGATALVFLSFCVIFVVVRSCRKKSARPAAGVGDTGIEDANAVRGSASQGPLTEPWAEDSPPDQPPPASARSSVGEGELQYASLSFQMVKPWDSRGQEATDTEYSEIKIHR
Test [4] has as its system Trypanosoma cruzi. The test can be described thus: Trypanosoma cruzi phosphomannomutase and mannose-1-phosphate guanylyltransferase assay. The format is functional. The following applies: 10 µM.
The target of test [5] is T2, Arginase-2, mitochondrial (Homo sapiens) (UniProt P78540).
T2 sequence (whole entry): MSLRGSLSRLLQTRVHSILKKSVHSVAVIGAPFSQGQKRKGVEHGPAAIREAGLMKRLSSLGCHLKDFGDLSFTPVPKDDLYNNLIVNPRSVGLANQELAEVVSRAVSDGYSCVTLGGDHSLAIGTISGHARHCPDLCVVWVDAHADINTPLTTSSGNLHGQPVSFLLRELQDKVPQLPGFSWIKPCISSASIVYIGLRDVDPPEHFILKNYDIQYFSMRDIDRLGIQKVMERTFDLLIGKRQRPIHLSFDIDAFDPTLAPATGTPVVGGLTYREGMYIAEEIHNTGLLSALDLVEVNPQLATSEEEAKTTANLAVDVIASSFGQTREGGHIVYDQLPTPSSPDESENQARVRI
The test can be described thus: in vitro enzyme assay to detect the production of urea directly proportional to the activity of Arginase II. Also: in the data most compounds retested in dose-response had high values. Format: functional. The following applies: 33.3 µM.

Test [6] concerns the target T3, Proteasome subunit beta (Trypanosoma cruzi) (UniProt O96673).
T3 sequence (whole entry): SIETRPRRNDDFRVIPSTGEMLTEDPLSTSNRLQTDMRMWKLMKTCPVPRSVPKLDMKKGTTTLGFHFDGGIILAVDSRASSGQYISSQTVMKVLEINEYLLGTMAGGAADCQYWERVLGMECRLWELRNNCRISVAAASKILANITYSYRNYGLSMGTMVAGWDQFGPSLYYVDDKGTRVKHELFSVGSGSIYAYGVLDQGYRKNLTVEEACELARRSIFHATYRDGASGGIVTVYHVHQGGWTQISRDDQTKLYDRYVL
The test can be described thus: Trypanosoma cruzi proteasome chymotrypsin-like activity (TcProtChymo) assay. Also: in the data most compounds retested in dose-response had high values. The format is functional. The settings on record: 9.37 µM.

Test [7] is filed under the species Homo sapiens. The test can be described thus: To identify inhibition of the IFN signalling (Jak-Stat) pathway via expression of an eGFP reporter gene under the control of an IFN-stimulated response element (ISRE) containing MxA promoter. The settings on record: 30 µM. The format is functional. (In general: In a reporter assay the amount or activity of a reporter protein is the signal.)

Test [8] has as its target T4, Tyrosyl-tRNA synthetase, putative (Trypanosoma cruzi (strain CL Brener)) (UniProt Q4DSP6).
T4 sequence (whole entry): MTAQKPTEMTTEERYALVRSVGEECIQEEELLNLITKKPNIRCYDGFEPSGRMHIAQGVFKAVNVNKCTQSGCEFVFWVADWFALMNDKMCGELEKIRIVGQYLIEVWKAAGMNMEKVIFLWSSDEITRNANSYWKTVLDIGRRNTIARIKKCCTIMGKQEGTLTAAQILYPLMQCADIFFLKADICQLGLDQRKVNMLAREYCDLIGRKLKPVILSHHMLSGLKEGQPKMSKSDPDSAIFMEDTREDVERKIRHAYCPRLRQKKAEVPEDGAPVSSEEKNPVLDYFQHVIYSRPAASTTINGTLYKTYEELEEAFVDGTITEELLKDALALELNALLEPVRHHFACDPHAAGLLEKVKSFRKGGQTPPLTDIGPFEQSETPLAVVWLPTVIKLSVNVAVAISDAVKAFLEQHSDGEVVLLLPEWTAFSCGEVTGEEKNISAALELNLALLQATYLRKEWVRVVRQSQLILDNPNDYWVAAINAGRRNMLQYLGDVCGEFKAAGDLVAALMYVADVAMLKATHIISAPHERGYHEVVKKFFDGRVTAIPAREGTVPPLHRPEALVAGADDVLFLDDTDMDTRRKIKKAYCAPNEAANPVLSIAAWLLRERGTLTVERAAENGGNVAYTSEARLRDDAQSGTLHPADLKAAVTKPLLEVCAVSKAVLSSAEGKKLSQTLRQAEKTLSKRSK
The test can be described thus: Trypanosoma cruzi tyrosyl tRNA synthetase (TcYRS) _High Tyrosine SOP. Also: in the data most compounds retested in dose-response had high values. The following applies: 30 µM. Format: functional.

Test [9] addresses T4, Tyrosyl-tRNA synthetase, putative (Trypanosoma cruzi (strain CL Brener)). The test can be described thus: Trypanosoma cruzi tyrosyl tRNA synthetase (TcYRS) SOP. The settings on record: 30 µM. Format: functional.
In test [10] the target is Chromo domain-containing protein 1 (Saccharomyces cerevisiae (strain ATCC 204508 / S288c) (Baker's yeast)) (UniProt P32657). The test can be described thus: ScCHD-1 Enzyme Inhibition Assay. Also: in the data most compounds retested in dose-response had high values. The format is functional. The following applies: 30 µM.
Sequence of Chromo domain-containing protein 1 (Saccharomyces cerevisiae (strain ATCC 204508 / S288c) (Baker's yeast)) (P32657 whole entry, the tested form may be a part): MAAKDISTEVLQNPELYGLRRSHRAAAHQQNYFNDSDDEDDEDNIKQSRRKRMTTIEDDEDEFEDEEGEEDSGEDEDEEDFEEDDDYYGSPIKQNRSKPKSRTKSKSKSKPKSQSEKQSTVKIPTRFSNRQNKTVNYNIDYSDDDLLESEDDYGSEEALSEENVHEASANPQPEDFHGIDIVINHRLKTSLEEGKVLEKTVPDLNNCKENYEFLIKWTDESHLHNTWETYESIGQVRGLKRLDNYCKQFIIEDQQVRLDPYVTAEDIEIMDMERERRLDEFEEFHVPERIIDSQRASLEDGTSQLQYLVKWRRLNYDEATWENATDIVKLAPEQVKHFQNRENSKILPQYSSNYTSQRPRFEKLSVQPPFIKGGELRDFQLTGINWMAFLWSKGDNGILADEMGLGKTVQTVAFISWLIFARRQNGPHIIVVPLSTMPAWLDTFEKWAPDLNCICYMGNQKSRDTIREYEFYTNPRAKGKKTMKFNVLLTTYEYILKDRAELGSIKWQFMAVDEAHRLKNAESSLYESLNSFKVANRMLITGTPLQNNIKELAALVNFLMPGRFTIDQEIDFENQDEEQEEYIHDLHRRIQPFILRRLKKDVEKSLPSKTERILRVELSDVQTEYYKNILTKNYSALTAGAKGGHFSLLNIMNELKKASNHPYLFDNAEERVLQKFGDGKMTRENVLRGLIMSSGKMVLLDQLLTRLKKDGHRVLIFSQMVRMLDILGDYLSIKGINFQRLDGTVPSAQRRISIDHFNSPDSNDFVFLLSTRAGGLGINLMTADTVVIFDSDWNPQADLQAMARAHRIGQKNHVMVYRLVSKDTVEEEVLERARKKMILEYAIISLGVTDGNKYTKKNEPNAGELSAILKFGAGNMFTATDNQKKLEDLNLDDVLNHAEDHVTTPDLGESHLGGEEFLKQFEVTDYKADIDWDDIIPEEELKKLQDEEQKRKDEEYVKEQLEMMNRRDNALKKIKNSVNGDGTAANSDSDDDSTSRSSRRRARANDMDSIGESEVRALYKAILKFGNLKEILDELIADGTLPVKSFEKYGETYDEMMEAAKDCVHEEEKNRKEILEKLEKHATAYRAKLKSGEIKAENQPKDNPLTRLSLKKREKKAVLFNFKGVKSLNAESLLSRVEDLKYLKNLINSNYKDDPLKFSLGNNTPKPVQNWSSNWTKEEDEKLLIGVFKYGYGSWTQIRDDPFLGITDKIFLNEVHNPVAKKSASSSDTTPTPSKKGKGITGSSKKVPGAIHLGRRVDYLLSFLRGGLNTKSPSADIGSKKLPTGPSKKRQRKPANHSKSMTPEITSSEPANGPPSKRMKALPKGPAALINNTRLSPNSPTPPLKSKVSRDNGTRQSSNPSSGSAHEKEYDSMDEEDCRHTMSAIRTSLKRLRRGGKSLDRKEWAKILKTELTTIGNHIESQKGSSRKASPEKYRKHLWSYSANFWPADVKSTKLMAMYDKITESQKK

Each structure is given as a SMILES string. For part of these data: Entries with a potency or affinity are not part of this list.

Sequence of Protein translocase subunit SecA (Escherichia coli (strain K12)) (P10408 whole entry): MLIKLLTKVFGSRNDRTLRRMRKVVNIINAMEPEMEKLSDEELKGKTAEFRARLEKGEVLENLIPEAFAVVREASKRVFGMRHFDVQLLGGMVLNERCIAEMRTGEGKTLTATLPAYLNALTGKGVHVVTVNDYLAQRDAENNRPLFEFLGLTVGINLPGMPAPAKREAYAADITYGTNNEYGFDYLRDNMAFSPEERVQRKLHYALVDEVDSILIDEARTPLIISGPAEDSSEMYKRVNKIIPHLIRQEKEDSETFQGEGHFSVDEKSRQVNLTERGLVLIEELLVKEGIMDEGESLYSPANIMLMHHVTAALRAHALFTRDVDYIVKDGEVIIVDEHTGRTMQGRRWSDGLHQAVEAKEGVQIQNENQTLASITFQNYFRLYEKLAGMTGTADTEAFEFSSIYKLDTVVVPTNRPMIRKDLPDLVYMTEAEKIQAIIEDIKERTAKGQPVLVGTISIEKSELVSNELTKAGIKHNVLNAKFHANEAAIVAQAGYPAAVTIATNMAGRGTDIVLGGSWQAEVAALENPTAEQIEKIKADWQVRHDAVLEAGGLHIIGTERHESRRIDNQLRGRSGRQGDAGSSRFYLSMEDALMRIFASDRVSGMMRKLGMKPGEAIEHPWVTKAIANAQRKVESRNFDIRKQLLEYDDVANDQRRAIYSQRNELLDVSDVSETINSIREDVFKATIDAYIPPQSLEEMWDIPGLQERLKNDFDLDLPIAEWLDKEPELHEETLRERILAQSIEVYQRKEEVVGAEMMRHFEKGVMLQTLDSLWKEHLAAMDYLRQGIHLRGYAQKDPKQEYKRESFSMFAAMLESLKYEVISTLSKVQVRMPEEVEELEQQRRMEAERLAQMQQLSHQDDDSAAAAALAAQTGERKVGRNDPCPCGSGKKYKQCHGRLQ

For `CCn1ccnc1CN1CCCN(C(=O)c2cccn2C)CC1`, the Percent Effect is -5.36% in test [1]; 12.8% in test [2]; -19.1% in test [3]; 14% in test [4]; -2.46% in test [5]; 8.79% in [6]. Further, the Percent Effect in test [7] worked out at 4.83%; in test [8] it was 2.39%; in [9], 20.5%; in test [10], 31.3%.
`CCc1noc(C(C)N2CCN(Cc3nnc(C4CC4)o3)CC2)n1` (stereo not given): the Percent Effect in test [1] is -3.4%; in test [2], 2.67%; in [3], -2.35%; in test [4] it was 0.402%; in test [5], -1.77%; in [6], -3.31%. For the same molecule, the Percent Effect in [7] was -5.04%; in [8] it was 0.526%; in [9] it was 0%; in test [10], -5.5%.
Take `CC(C)N1CCCC2(CCN(C(=O)CCCn3ccnc3)C2)C1=O` (stereo not given): the Percent Effect in test [1] was -6.84%; in [2], 2.7%; in test [3], 0.678%; in test [4] it was -2.62%; in test [5], -1.75%; in [6] it was 13.4%. The Percent Effect in [7] is -5.32%; in test [8] it was 4.79%; in test [9] it was 12.2%; in test [10], -0.546%.
Take `CN(C)C(=O)CN1C(=O)CCC12CCN(Cc1cccn1C)CC2`: the Percent Effect was -0.209% in test [1]; -1.3% in test [2]; 0.456% in [3]; 3% in test [4]; -0.913% in [5]; 11.9% in test [6]. In addition, the Percent Effect in test [7] is 7.89%; in test [8], 10.6%; in [9] it was 20%; in [10], -9.53%.
As for `COc1ccc(S(N)(=O)=O)cc1C(=O)N(C)Cc1cc(C)on1`, the Percent Effect in test [1] is 1.97%; in test [2], 20.5%; in test [3], -20.8%; in [4], 1.41%; in test [5], -2.87%; in test [6], 16%. The Percent Effect was 15.7% in test [7], 1.44% in test [8], 18.1% in test [9] and -7.04% in test [10].
Regarding `CCC(CC)C(=O)N1CCC2(C1)CN(c1ccccc1)C(=O)CN2C` (stereo not given), the Percent Effect in test [1] is -1.78%; in test [2], 3.9%; in [3] it was -5.2%; in test [4] it was -8.08%; in test [5], 4.86%; in test [6] it was 14.7%. Further, the Percent Effect is -19.6% in test [7], 5.79% in test [8], 0% in [9] and -2.51% in test [10].
In the case of `COc1ccccc1-c1cc(C(F)(F)F)c2c(C)nn(CC(=O)O)c2n1`, the Percent Effect in [1] is 5.48%; in [2], 14.7%; in [3] it was -8.22%; in test [4] it was -2.56%; in [5] it was 6.64%; in test [6] it was 11.5%. For the same molecule, the Percent Effect in test [7] was 26.5%; in test [8], -13.8%; in test [9], -17.5%; in test [10], -17.5%.
For `Cc1ncccc1NC(=O)C1=NOC2(CCN(Cc3nccs3)C2)C1` (stereo not given), the Percent Effect in test [1] is -7.98%; in test [2], -14.3%; in test [3], 2.46%; in test [4], -0.682%; in test [5], 4.45%; in [6], 17.7%. The Percent Effect in test [7] is -6.55%; in test [8], 6.84%; in [9], 15.4%; in test [10] it was 5.53%.
As to `Cc1ccc(C#N)cc1NC(=O)NC1CCCN(c2ncccn2)C1` (stereo not given), the Percent Effect is -5.74% in test [1]; 15.6% in test [2]; 3.91% in test [3]; -2.98% in test [4]; 1.02% in [5]; -1.4% in [6]. In addition, the Percent Effect in [7] was 20.9%; in test [8], 3.92%; in [9] it was 18.8%; in [10] it was -8.47%.
Consider `Cc1[nH]c(=O)c(C#N)cc1C(=O)N1C[C@@H](CN2CCCC2)C[C@H](CO)C1`, for which the Percent Effect in [1] was -6.79%; in test [2], -8.11%; in test [3], -1.68%; in [4], -2.81%; in [5], 3.85%; in test [6], -5.82%. Further, the Percent Effect in [7] is 21.2%; in test [8], -0.532%; in test [9], -2.44%; in test [10], 2.93%.
Consider `Cc1nc(CN2CCC(N(C)Cc3noc(C4CC4)n3)C2)oc1C` (stereo not given), for which the Percent Effect in [1] stood at 0.865%; in [2] it was 18.2%; in test [3], 0.312%; in test [4], 1.31%; in [5], 0.205%; in test [6], 18.8%. For the same molecule, the Percent Effect in [7] was 12.6%; in test [8], 12.8%; in test [9], 28.2%; in [10] it was -10.9%.
Consider `Cn1nc2c(cc1=O)CN(Cc1nc(-c3cccs3)no1)CC2`, for which the Percent Effect is -4.37% in [1]; 5.33% in test [2]; 3.65% in test [3]; 1.61% in test [4]; -1.77% in [5]; 13.7% in test [6]. Besides, the Percent Effect in test [7] is 12.3%; in test [8], -0.526%; in test [9], 2.56%; in test [10], -8.34%.
